gsp ag: gsp mutant agonism; actives 0.13% (n = 340,000); Potency, µM (titrated, usually from 76.9 µM), inactives show at the highest dose activation (cAMP increase), actives largely listed as activators; gsp mutant cells, cAMP HTRF, 30 min; active = well fitted activation curve with a large enough effect; inconclusive = small, poorly fitted or top-dose-only effect, or another doubt; inactive = no such curve, though single readings can be large or run the other way; cell line not stated here;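 note: phosphodiesterase inhibitor Ro 20-1724 added with compounds to block cAMP breakdown; potency is the fitted concentration of half-maximal effect; nearly all actives have a fitted effect of over 60% in size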
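Cells stably selected in G418 were plated at 2000/well, grown 16-24 hr, then given compounds in DMSO with the PDE inhibitor […] (300 uM solution added) for 30 min at 37C; cAMP was read by HTRF.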
RXFP1 antagonist: blocks the human relaxin receptor RXFP1; HEK293-RXFP1, relaxin-stimulated cAMP HTRF, 30 min; stronger effect = lower value; activity change, negative = inhibition, % at 57.5 µM; actives 0.59% (n = 350,000);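 active = activity change of -60% or lower, but not beyond a set lower limit; inconclusive = change between -60% and -40%, or beyond the set limit; inactive = change above -40%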; note: % is set by controls: 0 for no effect and ±100 for the full control effect
pAkt inh: Akt phosphorylation inhibition | Neuro2A IGF-stimulated pAkt S473 HTRF, 20 min; stronger effect = lower value | activity change, % for hits at 50 µM | actives 0.32% (n = 360,000) | AID 651550; in the data active = activity change below about -80%; inconclusive = mostly about -51% to -80%; note: % is set by controls: 0 for no effect and ±100 for the full control effect
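Neuro2A cells (4,500/well, DMEM with 0.5% FBS) were treated with compound at a single 50 µM final concentration, stimulated with 6 nM IGF for 20 min at 37 °C, and lysed. Phospho-Akt Ser473 was read by HTRF as 665/615 ratio ×10^4.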
gsp antagonist: gsp mutant antagonism; Potency, µM (highest dose often 76.9 µM), for inactives: at the top dose activity change, negative = inhibition, actives largely listed as inhibitors; actives 0.4% (n = 340,000); AID 624288; gsp-mutant cells, cAMP HTRF, 30 min; calls by dose curve; cell line not stated here;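 note: intracellular cAMP measured with PDE inhibitor Ro 20-1724 present during compound exposure; potency is the fitted concentration of half-maximal effect; % is set by controls: 0 for no effect and ±100 for the full control effect; nearly all actives have a fitted effect of over 65% in size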
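Cells in G418 medium, seeded 16-24 h, 37C; buffer exchange to DPBS + 1 mM CaCl2, 0.5 mM MgCl2, 0.05% BSA; cpds in DMSO + […] (300 uM stock), 30 min 37C; HTRF cAMP detection.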
ClpP mod: qHTS Assay for Activators of ClpP. ATP-dependent Clp protease proteolytic subunit (Bacillus subtilis (strain 168)), P80244. purified B. subtilis ClpP, FRET peptide cleavage, 20 min. Potency, µM (series often up to 57.5 µM), for inactives: at the highest dose activity change, negative = active. actives 1.9% (n = 340,000); active = well fitted falling curve with a large enough effect; inconclusive = small, poorly fitted or top-dose-only effect; inactive = no such curve, though single readings can be large or run the other way; note: potency is the fitted concentration of half-maximal effect; the source files actives as falling curves though it sought activators and does not explain the sign; nearly all actives have a fitted effect of over 65% in size
Target sequence (P80244 whole entry, looked up): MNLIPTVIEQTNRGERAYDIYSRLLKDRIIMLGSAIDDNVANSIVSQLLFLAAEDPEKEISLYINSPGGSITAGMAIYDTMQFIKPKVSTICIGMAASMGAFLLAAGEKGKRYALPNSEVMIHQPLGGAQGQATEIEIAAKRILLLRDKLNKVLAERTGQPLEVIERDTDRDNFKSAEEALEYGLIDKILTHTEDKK
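Buffer: 100 mM Tris/HCl pH8, 100 mM KCl, 0.05% low protease BSA, 2.5% glycerol, 0.01% Tween-20. ClpP 10 microg/mL final; 20 min RT; delta FRET normalized to ADEP and DMSO controls.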
RXFP1 ag: RXFP1 (human) receptor agonism. HEK293T-RXFP1 cAMP TR-FRET, 30 min; response scale: percent of porcine relaxin response, buffer zero. actives 0.3% (n = 370,000). Q9HBX9. Potency, µM (top dose mostly 57.5 µM), for inactives: at the top dose activation, actives largely listed as activators; active = well fitted activation curve with a large enough effect; inconclusive = small, poorly fitted or top-dose-only effect; note: potency is the fitted concentration of half-maximal effect; % is set by controls: 0 for no effect and ±100 for the full control effect; nearly all actives have a fitted effect of over 60% in size
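cAMP rise read by TR-FRET after 30 min, 37C compound exposure (up to 58 uM) in RXFP1-transfected HEK293 cells with Ro 20174 present. EC50 from Hill-equation fits, with 29 nM porcine relaxin as 100% and buffer as basal.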
Starred values were filed as active, the others as inactive; i = inactive; ? = inconclusive; nt = no result given; [ ] = another dose, or the depositor's remark. A selection: hits, their analogues and other compounds. The true share with any hit is near 2.7%.

SMILES	gsp ag	RXFP1 antagonist	pAkt inh	gsp antagonist	ClpP mod	RXFP1 ag
CCOc1ccc2[nH]c(=O)c(C(c3nnnn3C3CCCCC3)N3CCN(C)CC3)cc2c1 (stereo not given)	-5.4%	1.5	i	6.4%	25.1µM*	-1.1%
CC(C)(C)c1ccc(C(=O)C[n+]2ccc(Cl)c3ccc(Cl)cc32)cc1	nt	nt	nt	nt	-5.2%	nt
COc1ccc(-c2cc(C(=O)NCCc3ccccc3)c3c(-c4ccc(Cl)cc4)[nH]nc3n2)cc1	nt	nt	nt	nt	4.3%	2.8%
CCN1CCC(O)(C(C(=O)OC)c2ccccc2)CC1 (stereo not given)	3.1%	11.2	i	10.4%	nt	nt
O=C(CSc1nnnn1-c1cccnc1)Nc1ccccc1F	-14.5%	-13.5	i	-2.7%	28.2µM*	0.4%
CC(=O)c1cccc(NC(=O)COc2cc3oc(=O)c(CC(C)O)c(C)c3cc2Cl)c1 (stereo not given)	5.9%[15.4 µM]	-9.9	i	31.6µM*	nt	-0.3%
Cc1cc(N2CCN(c3ccccc3Cl)CC2)n2cc(-c3ccccc3)nc2n1	-47.7%	-11.1	i	?	14.1µM*	0.8%
Cc1[nH]n(-c2ccc([N+](=O)[O-])cc2)c(=O)c1C=NCCc1ccc(S(N)(=O)=O)cc1	13.5%[15.4 µM]	-13.3	i	7.2%	nt	3.8%
COc1ccccc1Oc1coc2c(CN3CCN(C)CC3)c(O)ccc2c1=O	-3.9%	-4.2	i	8.3%	25.1µM*	0.5%
CCc1cccc(NC(=O)c2ccc3c(c2)c(C)c(C)n3Cc2ccc(F)cc2)c1	nt	-1.3	nt	nt	20µM*	0.5%
Cc1ccc(C)c(S(=O)(=O)Nc2ccccc2C(=O)Nc2ccc(S(=O)(=O)Nc3ncccn3)cc2)c1	5.2%	2.6	i	?	25.1µM*	-0.6%
O=C(/C=C/c1cccc(Cl)c1)c1nc2ccccc2[nH]1	-35.9%	-82.4*	i	17.2%	-6.2%	0.7%
CC(=O)/C=C/c1ccc2c(c1)S(=O)(=O)N(C1CCCC1)[C@H]2CC(C)=O	nt	nt	nt	nt	-2.4%	nt
CC1(C)CC(NC(=S)NC2CC2)CC(C)(C)N1	-3.7%[15.4 µM]	3.4	i	-3.4%	35.5µM*	0.0%
Cc1ccccc1NC(=O)CSc1nc2c(oc3ccccc32)c(=O)n1-c1ccccc1F	nt	nt	nt	nt	-6.1%	-0.4%
O=C(NCC(c1cccnc1)N1CCN(Cc2ccccc2)CC1)C(=O)Nc1cccc(F)c1 (stereo not given)	nt	-10.1	nt	nt	-11.2%	-3.9%
COc1ccc(NC(=O)c2nc[nH]c2C(=O)N[C@@H](C)C(=O)OC(C)(C)C)cc1	12.6µM*	nt	i	2.5%	-2.8%	0.5%
CCOc1nc(C)ccc1-c1noc(-c2ccccn2)n1	?	6.6	nt	1.7%	-12.3%	3.0%
O=C1C(=O)c2c(C(=O)c3ccccc3)coc2-c2ccccc21	-10.8%	-78.2*	i	-2.6%	-2.3%	-1.1%
O=C(NC1CCCC1)c1cc(Cl)ccc1[N+](=O)[O-]	-1.8%	-5.4	i	-4.2%	-1.1%	0.3%
O=c1cc(NC2CCCCCC2)[nH]c(=O)[nH]1	4.5%	-9.1	-112.0%*	-2.2%	-10.1%	-1.5%
N#Cc1c(NCCCO)nc(-c2ccco2)c2c1CCCC2	-27.5%	-0.5	i	-1.7%	28.2µM*	5.1%
Cc1ccccc1NC(NC(=O)c1cccs1)C(Cl)(Cl)Cl (stereo not given)	5.5%	-23.3	i	-5.5%	25.1µM*	-3.4%
COc1ccc(C)cc1NC(=O)N1CCC(CN2CCOCC2)CC1	nt	-6.6	nt	nt	-1.4%	-1.3%
Cn1c(N=Nc2ccc(N3CCOCC3)cc2)[n+](C)c2ccccc21	-0.1%[15.4 µM]	-107.1*	i	?	-0.2%	-12.9%
SMILES	gsp ag	RXFP1 antagonist	pAkt inh	gsp antagonist	ClpP mod	RXFP1 ag
Cc1cc(C)nc(NN2C(=O)/C(=C/c3ccc(O)cc3)SC2=S)n1	18.2%	-116.2*	i	?	-2.1%	1.3%
CCC(=O)Oc1c(Sc2ccc(Cl)cc2)c(C)nn1-c1ccccc1	nt	9.5	nt	nt	-4.0%	-0.1%
CCCOc1ccc2oc(=O)c3c(c2c1)CCCN3C(=O)CN1CCc2ccccc2C1	-41.8%	-15.9	i	-15.8%	17.8µM*	0.4%
Cc1cc(OC(C)C(=O)N(Cc2ccco2)Cc2ccccc2F)cc(C)c1Cl (stereo not given)	nt	-71.9*	nt	nt	-0.8%	-5.5%
CCn1c(SCc2ccc(F)cc2)nnc1C1CCN(S(=O)(=O)c2ccc(OC)cc2)CC1	3.9%	3.9	i	-28.3%	-0.4%	0.0%
CCc1ccc(/C=N/NC(=O)c2cc(-c3ccncc3)nc3ccccc23)s1	0.2%	1.6	i	7.1%	-1.9%	2.4%
CCOC(=O)C(C)Sc1ncnc2c1c(-c1ccccc1)cn2-c1ccc(OC)cc1 (stereo not given)	?	0.0	i	-12.1%	25.1µM*	0.7%
COc1cccc(CNC(=O)c2ccc3c(c2)c(C)c(C)n3Cc2ccccc2)c1	nt	-9.5	nt	nt	?	-2.6%
Cc1cccc(/C=N/NC(=O)c2cc3c(s2)-c2ccccc2CC3)c1	-45.9%	-8.2	i	-5.2%	28.2µM*	0.4%
Brc1cccc[n+]1Cc1ccccc1C[n+]1ccccc1Br	nt	nt	nt	nt	-5.0%	nt
CCOc1ccc(-c2nc(CSCC(=O)N3CCN(c4cccc(OC)c4)CC3)c(C)o2)cc1	?	-7.2	i	39.8µM*	-2.1%	1.4%
NC(=O)/C=C/C(=O)Nc1ccc(Cl)cc1	2.8%[15.4 µM]	7.2	i	-3.0%	nt	-1.3%
CC(C)OCC(O)CN1CCNCC1 (stereo not given)	-0.3%	8.6	-115.4%*	5.2%	0.5%	0.0%
Cc1cn2c(=O)c(S(=O)(=O)NCCc3ccc(Cl)cc3)c(C)nc2s1	nt	7.5	nt	nt	?	5.6%
CCO[C@@H]1OC(C(=O)NCc2ccccc2)=C[C@H](C2CCCCC2)[C@H]1CCCO	-9.2%	nt	i	11.2µM*	-2.5%	-1.0%
O=C(O)c1cccc(NC(=O)c2ccc3c(c2)C(=O)N(CC2CCCO2)C3=O)c1 (stereo not given)	-17.5%	0.3	nt	-7.3%	1.6%	0.5%
Cc1nc2ccccn2c1C(=O)NNC(=S)Nc1ccc(Cl)cc1	3.4%[15.4 µM]	-5.7	i	-20.5%	126.5%	2.1%
COc1cc(/C=N/NC(=O)c2cc(-c3ccco3)nc3ccccc23)cc(OC)c1O	-32.2%	0.1	i	-9.2%	-15.5%	0.2%
Cc1cccc(Cl)c1OCCCn1ccnc1	-24.4%	2.0	i	3.3%	-2.9%	2.2%
Cc1[nH]ccc(=O)c1OCc1c(Cl)cccc1Cl	?	-5.8	-114.1%*	10.3%	2.0%	-1.1%
CCOC(=O)c1c(C)[nH]c(C(=O)OC(C(=O)N(C)C)c2ccccc2)c1C (stereo not given)	nt	nt	nt	nt	-1.2%	nt
